# Data published in PubChem BioAssay AID652017 (The Scripps Research Institute Molecular Screening Center, 2013).
# Hit rate of the full screen: of about 370,000 compounds, about 3,800 (1%) were called active. What follows is part of a selection rich in actives, with near analogues and random picks from the rest. Values without a mark were called inactive. No stated cut-off is given here; in the data, active means activation above about 7.8%; inactive means the rest.
# Test: SMARCA2 (BRM) function activators, primary screen, cell-based, luminescence, high throughput (AID 652017);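 further: 0% = vehicle wells and 100% = reference activator wells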
# Details: MG213 cells, MMTV-luciferase reporter, dexamethasone, overnight; at 9.1 µM; hits give high values
row,Structure (SMILES),activation
1,O=C(CN1CCC(NC(=O)NCc2ccccc2)CC1)Nc1ccc2c(c1)OCCO2,0.31%
2,Cc1ccc(OCc2nnc(SC/C=C/c3ccccc3)n2Cc2ccco2)cc1,-4.07%
3,Cn1c(SCC(=O)c2cccs2)nnc1-c1ccco1,2.45%
4,COc1ccc(Cn2cc(COC(=O)N(C)Cc3ccccc3)nn2)cc1,0.64%
5,COc1ccc(Cn2c(C)c(C)c(C#N)c2NC(=O)Nc2ccc(F)cc2)cc1,13.3% (active)
6,COc1ccc(-n2c(COc3ccc(C)cc3)nnc2SCC(=O)Nc2ccc(Oc3ccccc3)cc2)cc1,-5.92%
7,Cc1ccc(NC(=O)CN2CCC3(O)CCCCC3C2c2ccc3c(c2)OCO3)c(C)c1 (stereo not given),0.08%
8,CN(C(N)=NC(=O)/C=C/c1ccccc1)C(C#Cc1ccccc1)Cc1ccccc1 (stereo not given),-4.38%
9,O=C(NCc1ccc(Cl)cc1)C1CCCN(c2nc3ccccc3o2)C1 (stereo not given),-7.39%
10,O=[N+]([O-])c1ccc2c(c1)Nc1nc3ccccc3nc1N2,15.2% (active)
11,COc1cccc(NS(=O)(=O)c2ccc(-c3coc(C)n3)cc2)c1,-3.45%
12,CN(C)/C=C/C(=O)c1cnc2sccn2c1=O,-3.44%
13,COc1ccc(CSc2nnc(SCC(=O)Nc3ccccc3C(F)(F)F)s2)cc1,-1.77%
14,COc1ccc(OCc2cccc(C(=O)N3CCCC3)c2)cc1,7.84% (active)
15,COC(=O)C(C)n1cnc2c(nnn2-c2ccc(F)cc2)c1=O (stereo not given),2.24%
16,Cc1nn(Cc2ccc(F)cc2)c(C)c1NC(=O)c1noc2c1CCc1ccccc1-2,-4.67%
17,CC(C)CC(=O)N/C(N)=N/c1nc2ccccc2s1,5.04%
18,CN(C)CCNC(=O)C(C(=O)c1ccccc1)n1ccccc1=O (stereo not given),2.29%
19,CCOc1ccc(NC(=S)N2CCC(N(C)CC3CCCO3)CC2)cc1 (stereo not given),4.49%
20,O=C(CSc1nnc(COc2ccccc2)n1-c1ccc(Cl)cc1)Nc1ccc2c(c1)OCO2,-6.63%
21,O=[N+]([O-])c1ccc(CN2CC(N3CC=CC3)CS2(=O)=O)cc1 (stereo not given),-2.21%
22,Cc1cc(C)n2c(Nc3c(C)cccc3C)c(CCc3ccccc3)nc2n1,0.46%
23,CC(=O)c1cc(-c2ccc3ccccc3c2)c(=O)n2c1CCC2,-0.02%

row,Structure (SMILES),activation
1,Cc1ccccc1NC(=O)c1cc(S(=O)(=O)N2CCOCC2)cs1,-0.28%
2,COc1cccc(/C=C2\CC3(OC(C)=O)CCCN2C3)c1 (stereo not given),1.54%
3,O=C1CCC(C(=O)N2CCCCO2)CN1Cc1cccc(C(F)(F)F)c1 (stereo not given),-2.44%
4,COC(=O)[C@]12C[C@H](CC(=O)N3CCOCC3)C(=O)N(Cc3ccc(Cl)cc3Cl)C1=C[C@H](COCc1ccccc1)O[C@@H]2C,-3.76%
5,CC(NC(=S)Nc1ccc(OC(F)F)cc1)c1ccc(F)cc1 (stereo not given),-2.75%
6,CCOC(=O)[C@]12CCCC3=C1N(CCC3)C(=O)[C@@H](CC(=O)NCC13CC4CC(CC(C4)C1)C3)C2,-3%
7,C[C@H](C(=O)N(C)c1ccccc1)[C@@H](O)c1ccc(Cl)cc1,-0.55%
8,O=C(c1cc(-c2ccc(O)cc2)on1)N1CCOCC1,10.1% (active)
9,CCNC(=S)N1CCN(c2ncccn2)CC1,8.35% (active)
10,COc1ccccc1OCC(=O)O/N=C(\N)c1ccccn1,8.43% (active)
11,CCCN1C(=O)C(Cc2nc3ccccc3c(=O)n2-c2ccccc2)c2cc(C)ccc21 (stereo not given),8.92% (active)
12,COC1=C[C@H](C(=O)NCCNC(C)=O)[C@H](C)[C@@H](c2ccccc2)CC1=O,-1.73%
13,COc1ccc(OCC(=O)NCCc2ccc(S(N)(=O)=O)cc2)cc1,2.09%
14,CCOC(=O)Nc1ccc(S(=O)(=O)N(C)C(C)C)cc1,-0.48%
15,COc1ccc(NC(=O)ON=C2c3ccccc3-c3ccccc32)cc1,3.56%
16,CCCCc1ccc(NC(=S)N2CCCC(CO)C2)cc1 (stereo not given),15% (active)
17,O=C(NCCCn1ccnc1)c1cc2c(s1)CCCC2,-1.02%
18,CCN(CC)CCOC(=O)c1ccc(NC(=O)CNC(=O)c2ccccc2)cc1,-3.5%
19,Cn1c(-c2ccc(F)cc2)cc2onc(-c3ccccc3Cl)c2c1=O,9.9% (active)
20,O=C(CSc1nnc(-c2cccc(Cl)c2)n1Cc1ccco1)Nc1ccc(OCc2ccccc2)cc1,-5.35%
21,N/C(=N\OC(=O)CCc1ccccc1)c1ccc(Cl)cc1,5.53%
22,O=C(CCCc1ccccc1)NCc1ccccc1,8.27% (active)
